This is an account of results in PubChem BioAssay (NCI).

About 83,000 compounds went through this panel and 20% of them were active in at least one assay; those are over-represented in the sample as a whole.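 Cells were grown in 96-well plates and exposed to the test compound at a single concentration for 48 hours; results are reported as percent growth, with values below 10 considered active.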 The source made the active and inactive calls.

Some test systems named below: NCI-H23 lung; NCI-H226 lung; NCI-H322M lung; HOP-62 NSCLC; NCI-H460 lung; NCI-H522 lung; A549/ATCC NSCLC; 786-0 renal; COLO 205 colon.
Common to all, as to test: NCI-60 one-dose screen, 48 h (100 = growth as untreated, 0 = no growth, -100 = all killed)
What all share (settings): 10 µM unless noted

As to `NCCN1CCN(c2nc(-c3ccccc3)nc3nc(-c4ccccc4)oc23)CC1`, the growth with NCI-H23 lung was -42.7% (active); with NCI-H226 lung, -57.6% (active); with NCI-H322M lung it was -41.4% (active); in the assay on HOP-62 NSCLC, 0.341% (active); with NCI-H460 lung, -67.7% (active); with NCI-H522 lung, -13.1% (active). The figures for the growth in the assay with A549/ATCC NSCLC, in the assay with 786-0 renal and in the assay on COLO 205 colon were -63.7% (active), -83.3% (active) and -44.7% (active), respectively.

With `CN1CCN(Cc2ccc(NC(=O)c3cncc(C#Cc4[nH]nc5ncncc45)c3)cc2C(F)(F)F)CC1`, the growth with NCI-H23 lung is 57.1% (inactive); with NCI-H226 lung, 55% (inactive); in the assay on NCI-H322M lung it was 75.1% (inactive); in the assay on HOP-62 NSCLC, 65.7% (inactive); in the assay on NCI-H460 lung, 64.3% (inactive); in the assay on NCI-H522 lung, 66.2% (inactive). In addition, the growth with A549/ATCC NSCLC was 84.3% (inactive); with 786-0 renal it was 86.3% (inactive); with COLO 205 colon, 16.5% (inactive).

With `O=C(NCCCNc1cc(-c2cn(-c3ccccc3)nc2-c2cccc(O)c2)ccn1)Nc1cc(C(F)(F)F)cc(C(F)(F)F)c1`, the growth was 83.2% (inactive) in the assay on NCI-H23 lung; 79.6% (inactive) in the assay with NCI-H226 lung; 90.3% (inactive) in the assay on NCI-H322M lung; 78.2% (inactive) with HOP-62 NSCLC; 61.3% (inactive) in the assay with NCI-H460 lung; 89.5% (inactive) in the assay on NCI-H522 lung. Besides, the growth in the assay with A549/ATCC NSCLC is 67.1% (inactive); in the assay on 786-0 renal, 63.2% (inactive); in the assay on COLO 205 colon, 80.4% (inactive).

`Cn1cc(-c2nn3cc(-c4ccncc4)nc3s2)c2cc(Cl)ccc21`: the growth in the assay with NCI-H23 lung was 44.5% (inactive); in the assay with NCI-H226 lung it was 86.1% (inactive); in the assay with NCI-H322M lung, 78.3% (inactive); in the assay with HOP-62 NSCLC it was 67.4% (inactive); in the assay with NCI-H460 lung, 51.5% (inactive); in the assay with NCI-H522 lung, 46% (inactive). For the same compound, the growth was 64% (inactive) in the assay on A549/ATCC NSCLC, 89.1% (inactive) in the assay with 786-0 renal and 31.9% (inactive) in the assay on COLO 205 colon.

With `COc1ccc2c(c1)c(-c1nnc(N)nc1-c1cn(C)c3ccccc13)cn2C`, the growth was 92.4% (inactive) with NCI-H23 lung; 86.5% (inactive) with NCI-H226 lung; 90.4% (inactive) with NCI-H322M lung; 89.1% (inactive) in the assay on HOP-62 NSCLC; 99.5% (inactive) in the assay on NCI-H460 lung; 85% (inactive) with NCI-H522 lung. Besides, the growth in the assay on 786-0 renal was 90.7% (inactive); with COLO 205 colon, 104% (inactive).

In the case of `CCOC(=O)c1c(NC(=O)c2ccc(F)cc2F)sc2c1CCC(=O)C2`, the growth in the assay with NCI-H23 lung was 103% (inactive); with NCI-H226 lung, 107% (inactive); in the assay on NCI-H322M lung, 102% (inactive); with HOP-62 NSCLC it was 104% (inactive); with NCI-H460 lung it was 102% (inactive); in the assay with NCI-H522 lung it was 51.6% (inactive). Also, the growth is 92.8% (inactive) with A549/ATCC NSCLC, 100% (inactive) with 786-0 renal and 109% (inactive) with COLO 205 colon.

For `C=C(C)C(=O)O[C@H]1C[C@@]2(C)OC(=CC2=O)/C(C)=C\[C@H]2OC(=O)C(=C)[C@H]12`, the growth with NCI-H23 lung was -2.39% (active); with NCI-H226 lung it was -1.67% (active); in the assay with NCI-H322M lung, 79.9% (inactive); with HOP-62 NSCLC, 58.8% (inactive); in the assay with NCI-H460 lung, 13.3% (inactive); with NCI-H522 lung, -72% (active). The growth was 58.5% (inactive) with A549/ATCC NSCLC, -71.3% (active) in the assay on 786-0 renal and -50.1% (active) with COLO 205 colon.

Turning to `COc1ccc([C@H]2c3[nH]c4ccccc4c3C[C@@H]3C(=O)N(C4CCN(Cc5ccccc5)CC4)CC(=O)N23)c(OC)c1`, the growth in the assay with NCI-H23 lung was 93.7% (inactive); with NCI-H226 lung it was 82.3% (inactive); in the assay with NCI-H322M lung, 90.1% (inactive); in the assay on HOP-62 NSCLC, 80.8% (inactive); in the assay with NCI-H460 lung, 54.4% (inactive); with NCI-H522 lung, 87% (inactive). For the same compound, the growth with A549/ATCC NSCLC was 69.8% (inactive); in the assay on 786-0 renal, 74.3% (inactive); in the assay with COLO 205 colon, 67.1% (inactive).

Take `COc1ccc(-c2cc(-c3cccc4ccccc34)n3c(n2)nc2ccccc23)cc1OC`: the growth is 44.7% (inactive) in the assay on NCI-H23 lung; 19.8% (inactive) in the assay on NCI-H226 lung; 75.8% (inactive) with NCI-H322M lung; -0.816% (active) in the assay with HOP-62 NSCLC; 3.44% (active) in the assay with NCI-H460 lung; 48.1% (inactive) in the assay on NCI-H522 lung. For the same compound, the figures for the growth in the assay on A549/ATCC NSCLC, with 786-0 renal and in the assay on COLO 205 colon were 24.2% (inactive), 10.5% (inactive) and 65.4% (inactive), respectively.

Consider `CN1C(=O)N(C)C2C1NN=c1s/c(=C\c3ccccn3)c(=O)n12` (centres undefined), for which the growth with NCI-H23 lung was 99.1% (inactive); with NCI-H226 lung, 99.7% (inactive); in the assay on NCI-H322M lung, 99.6% (inactive); with HOP-62 NSCLC it was 100% (inactive); in the assay on NCI-H460 lung, 108% (inactive); in the assay on NCI-H522 lung, 93.4% (inactive). The growth in the assay on A549/ATCC NSCLC was 99.8% (inactive); in the assay on 786-0 renal, 101% (inactive); in the assay with COLO 205 colon, 110% (inactive).

As for `COc1ccc(OC)c([C@H]2c3[nH]c4ccccc4c3C[C@H]3C(=O)N(CCCCCCC(=O)NO)CC(=O)N23)c1`, the growth in the assay with NCI-H23 lung was 100% (inactive); with NCI-H226 lung, 103% (inactive); in the assay on NCI-H322M lung it was 93.3% (inactive); in the assay with HOP-62 NSCLC, 85.4% (inactive); in the assay on NCI-H460 lung, 87.1% (inactive); with NCI-H522 lung, 69.2% (inactive). Moreover, the growth is 106% (inactive) with A549/ATCC NSCLC, 99.5% (inactive) in the assay with 786-0 renal and 86.4% (inactive) in the assay with COLO 205 colon.

Consider `CC(=O)Nc1cccc(-n2cnc3cc(-c4ccc(O)cc4)ccc32)c1`, for which the growth in the assay with NCI-H23 lung was 47.8% (inactive); in the assay on NCI-H226 lung, 37.9% (inactive); in the assay with NCI-H322M lung, 56.6% (inactive); with HOP-62 NSCLC it was 38.4% (inactive); in the assay with NCI-H460 lung, 15.9% (inactive); in the assay with NCI-H522 lung, -29.8% (active). Moreover, the growth with A549/ATCC NSCLC is 50.4% (inactive); in the assay on 786-0 renal, 45.6% (inactive); in the assay with COLO 205 colon, 66.3% (inactive).

For `CN1CCN(c2ccc3c(C(N)=O)c(NC(=O)c4ccc(C(C)(C)C)cc4)sc3c2)CC1`, the growth with NCI-H23 lung is 79.7% (inactive); with NCI-H226 lung, 104% (inactive); in the assay with NCI-H322M lung, 94.7% (inactive); with HOP-62 NSCLC, 86.6% (inactive); in the assay on NCI-H460 lung it was 53.8% (inactive); in the assay with NCI-H522 lung it was 103% (inactive). The growth was 76.2% (inactive) with A549/ATCC NSCLC, 71.2% (inactive) with 786-0 renal and 70.1% (inactive) in the assay on COLO 205 colon.

With `COc1cc2c3c(n(CCCN4CCC[C@H]4C(N)=O)c(=O)c2cc1OC)-c1cc2c(cc1C3=O)OCO2`, the growth in the assay on NCI-H23 lung was -3.5% (active); in the assay on NCI-H226 lung it was -15% (active); with NCI-H322M lung it was 26.1% (inactive); with HOP-62 NSCLC, -0.224% (active); with NCI-H460 lung it was 0.252% (active); in the assay with NCI-H522 lung, 22% (inactive). Also, the growth in the assay with A549/ATCC NSCLC is 30.7% (inactive); in the assay with 786-0 renal, -10.3% (active); in the assay on COLO 205 colon, 16.4% (inactive).

In the case of `O=C(CCCCCCN1CC(=O)N2[C@@H](c3ccccc3)c3[nH]c4ccccc4c3C[C@H]2C1=O)NO`, the growth in the assay with NCI-H23 lung was 70.9% (inactive); in the assay with NCI-H226 lung, 105% (inactive); with NCI-H322M lung, 72.4% (inactive); in the assay on HOP-62 NSCLC it was 58.5% (inactive); with NCI-H460 lung it was 54.2% (inactive); in the assay with NCI-H522 lung, 35% (inactive). Also, the values for the growth in the assay with A549/ATCC NSCLC, with 786-0 renal and in the assay on COLO 205 colon were 95.9% (inactive), 93.3% (inactive) and 58.8% (inactive), respectively.
